Measured values published in the supplement of paper PMC3545927.
The other results are listed elsewhere or left out. How many sequences the whole screen found active is unknown.

Target: furin, P09958
Test: furin cleavage Z-score vs untreated control; higher = more cleavage, active = 3.5 or more, inactive = 1 or less, 8 variable residues between constant flanks
Protocol: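 Multiplexed peptide-cDNA fusion cleavage assay. 8-mer variable peptides flanked by constant Cys-Ala (N-term) and Ala-Gly-Asn-Ala-Ser-Ala-Ser-Ala (C-term) and conjugated to a cDNA oligonucleotide were bead-immobilised via the N-terminus. They were treated with purified furin at a 1:10 enzyme:substrate ratio in 50 mM HEPES pH 7.5, 1 mM CaCl2, 100 mM NaCl for 7.5, 15 or 30 min. Released cDNA was counted by next-generation sequencing, and log counts versus no-furin controls were lowess-adjusted and converted to robust Z-scores.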

furin, P09958, sequence (P09958 whole entry): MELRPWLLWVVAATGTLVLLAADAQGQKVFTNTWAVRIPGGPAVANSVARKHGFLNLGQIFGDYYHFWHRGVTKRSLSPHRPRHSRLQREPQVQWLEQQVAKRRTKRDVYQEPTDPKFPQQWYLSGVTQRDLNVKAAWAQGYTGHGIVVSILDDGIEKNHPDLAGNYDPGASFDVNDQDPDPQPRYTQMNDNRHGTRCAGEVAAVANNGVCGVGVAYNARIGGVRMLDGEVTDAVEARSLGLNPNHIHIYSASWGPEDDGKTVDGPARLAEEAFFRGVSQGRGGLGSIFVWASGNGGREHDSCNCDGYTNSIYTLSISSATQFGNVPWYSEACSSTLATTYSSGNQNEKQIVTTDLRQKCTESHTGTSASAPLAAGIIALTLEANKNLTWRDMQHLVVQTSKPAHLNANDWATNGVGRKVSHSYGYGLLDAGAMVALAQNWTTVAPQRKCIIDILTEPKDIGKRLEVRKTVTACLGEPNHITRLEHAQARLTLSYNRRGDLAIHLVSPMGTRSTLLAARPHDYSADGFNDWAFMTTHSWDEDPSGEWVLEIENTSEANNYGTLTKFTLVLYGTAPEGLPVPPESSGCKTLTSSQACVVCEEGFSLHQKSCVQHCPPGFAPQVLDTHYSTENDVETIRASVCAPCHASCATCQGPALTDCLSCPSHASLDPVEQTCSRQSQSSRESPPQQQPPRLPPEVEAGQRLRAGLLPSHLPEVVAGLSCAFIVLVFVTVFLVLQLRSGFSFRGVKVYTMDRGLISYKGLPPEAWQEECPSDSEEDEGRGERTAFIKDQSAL

Sequence	furin cleavage Z-score (7.5 min)	furin cleavage Z-score (15 min)	furin cleavage Z-score (30 min)
CATTPCSGIWAGNASASA [HC1904]	-0.536 (inactive)	0.611 (inactive)	-1.36 (inactive)
CAPTPLLYRLAGNASASA [HC971]	-0.296 (inactive)	0.704 (inactive)	0.366 (inactive)
CALWGRTRRLAGNASASA [FS-60]	1.66	4.15 (active)	3.16
CAVTQLLRRLAGNASASA [HC1137]	0.0354 (inactive)	-1.42 (inactive)	-1.96 (inactive)
CAPSRRQQRAAGNASASA [FS-1554]	9.53 (active)	8.72 (active)	7.58 (active)
CAPSCRYRRLAGNASASA [FS-1054]	4.67 (active)	7.06 (active)	7.38 (active)
CAPSRRTRRLAGNASASA [FS-1555]	7.98 (active)	11.7 (active)	8.56 (active)
CAMELCSQHLAGNASASA [HC1705]	2.69	0.76 (inactive)	2.04
CAMEENSQHLAGNASASA [HC18]	0.787 (inactive)	0.956 (inactive)	2.04
CAGGSAGHTVAGNASASA [HC355]	0.866 (inactive)	-0.487 (inactive)	0.0302 (inactive)
CAPVCCSMSYAGNASASA [HC1999]	0.302 (inactive)	-0.969 (inactive)	1.74
CAFKTWLKAKAGNASASA [HC1156]	-0.496 (inactive)	-0.829 (inactive)	-0.782 (inactive)
CASQLRYRRCAGNASASA [FS-503]	5.96 (active)	7.81 (active)	5.84 (active)
CAIPDRLRKCAGNASASA [FS-1014]	-0.934 (inactive)	-0.376 (inactive)	-0.995 (inactive)
CADLELITSCAGNASASA [HC1550]	0.66 (inactive)	-0.229 (inactive)	0.498 (inactive)
CASVLIARDQAGNASASA [HC1586]	0.606 (inactive)	0.779 (inactive)	-0.441 (inactive)
CAEHHRSRRCAGNASASA [FS-989]	2.96	3.54 (active)	3.96 (active)
CADPQRSRRCAGNASASA [FS-986]	0.928 (inactive)	0.649 (inactive)	1.13
CAQVMRRRRCAGNASASA [FS-1558]	7.16 (active)	5.85 (active)	4.82 (active)
CAQSLRCRRCAGNASASA [FS-623]	-0.625 (inactive)	-0.00103 (inactive)	-0.127 (inactive)
CASGARRRRCAGNASASA [FS-498]	0.58 (inactive)	0.416 (inactive)	0.773 (inactive)
